Source: PubChem (Sanford-Burnham Center for Chemical Genomics)
Only some compounds are listed: those with a hit (about 4% of all), similar ones and a draw of the others.
NLRP3 yeast inh = NALP3 inhibition in yeast. AID 2825. actives 0.39% (n = 330,000). inhibition, % at 10 µM. Yeast reconstituted NLRP3/ASC/caspase-1, beta-gal luminescence, 24 h;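 active = inhibition of 50% or more; inactive = inhibition below 50%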
tim23-1 inh = growth inhibitors of tim23-1 mutant yeast; S. cerevisiae tim23-1 growth, BacTiter-Glo luminescence, 24 h; inhibition, % at 20 µM; actives 1.3% (n = 330,000);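 active = growth inhibition of the mutant yeast at or above 50%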;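 note: temperature-sensitive mutant grown at 25 °C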
NALP1 inh = inhibitors of NALP1 inflammasome in yeast. S. cerevisiae NALP1/ASC/caspase-1 growth, X-gal OD620, 72 h. inhibition, % at 10 µM. actives 0.61% (n = 280,000). AID 2071; in the data active = inhibition mostly above about 24%, no sharp cut-off; inactive = mostly below about 32%
TIM10 inh = TIM10 yeast growth inhibition | inhibition, % at 10 µM | actives 1.4% (n = 330,000) | S. cerevisiae TIM10 strain growth, BacTiter-Glo luminescence, 24 h;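 active = inhibition of 40% or more at the single tested concentration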;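 note: wild-type TIM10 isogenic control strain grown at permissive 25 °C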
tim10-1 inh = inhibits growth of tim10-1 mutant yeast. AID 463190. actives 2.2% (n = 330,000). inhibition, % at 20 µM. S. cerevisiae tim10-1 ts strain growth, BacTiter-Glo, 24 h;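 active = inhibition of at least 40%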;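 note: mutant grown at 25 °C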
tim23-1 conf = tim23-1 yeast growth inhibition, confirmed; shares compounds with tim23-1 inh; S. cerevisiae tim23-1 growth, BacTiter-Glo luminescence, 24 h; inhibition, % at 20 µM; actives 83% (n = 4,400);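 active = inhibition above about 39% in either of two replicate wells at 20 µM, limit read from the data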;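 note: temperature-sensitive tim23-1 mutant grown at 25 °C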
Each line names hits and unclear results; the compound was inactive in the other large screens (follow-up assays come after a bar, where shown).

O=C1/C(=C\c2cccnc2)Sc2ccccc21	tim23-1 inh 52.9 (no result: NALP1 inh) | tim23-1 conf 58.9
O=C(NC(=S)Nc1ccc2c(c1)OCCO2)c1ccccc1F	none
CC1=NN(c2ccc(C)c(C)c2)C(=O)/C1=C\C=C\c1ccc([N+](=O)[O-])o1	tim23-1 inh 50 | tim23-1 conf inactive
CCCC(=O)Nc1sc(C)c(-c2ccc(OC)cc2)c1C#N	none
C#Cc1ccc([C@H]2C=C(C(=O)NCc3ccccc3)O[C@@H](OCc3ccc(CO)cc3)C2)cc1	none (no result: NALP1 inh)
O=C(CS(=O)(=O)c1ccccc1)Nc1nc(-c2ccc(F)cc2)cs1	tim23-1 inh 57 | tim23-1 conf 49
Cc1c(C(=O)NCc2ccoc2)oc2ccc3c(c12)C(=O)CC(C)(C)O3	tim23-1 inh 52 | tim23-1 conf 53
CCN(CC)C(=O)Cn1c(=O)n(CCCC(=O)NCc2ccccc2)c(=O)c2sccc21	none
N#Cc1cccc(NC(=O)CCNS(=O)(=O)c2ccc3[nH]c(=O)oc3c2)c1	none
CCC(C)(C)C1CCc2[nH]nc(C(=O)NCC3CC3)c2C1 (centres undefined)	tim23-1 inh 56 (no result: NALP1 inh) | tim23-1 conf 64
O=C(NC12CC3CC(CC(C3)C1)C2)c1cc(F)c(F)c(F)c1F	none
O=C(Nc1nc2cc3c(cc2s1)OCCO3)C1CCCCC1	tim23-1 inh 57 (no result: NALP1 inh) | tim23-1 conf 57
Cc1ccnc(NC(=O)c2cc(F)c(F)cc2Cl)n1	tim23-1 inh 62 | tim23-1 conf 47
COc1ccc(C(CNC(=O)c2nn(-c3ccccc3)c(=O)c3ccccc23)N2CCOCC2)cc1 (centres undefined)	none (no result: NALP1 inh)
CCN(CC)c1ccc(/C=C2/C(=O)ON=C2C)cc1	tim23-1 inh 56 | tim23-1 conf 60
CCOC(=O)C1CN(S(C)(=O)=O)c2cc(CC(=O)OC)ccc2O1 (centres undefined)	none
CC12CN3CC(C)(CN(C1)C3c1ccc(Br)cc1O)C2 (centres undefined)	tim23-1 inh 51.4 | tim23-1 conf 44.8
CN(C)C(=O)c1c(NC(=O)c2ccco2)sc2c1CCCCC2	tim23-1 inh 60 | tim23-1 conf 49
CSc1ncccc1-c1nc2ccccc2[nH]1	none
Cc1ccc(O)c(CNc2cnc3ccccc3c2)c1	tim23-1 inh 57 | tim23-1 conf 42
O=[N+]([O-])c1ccc2nc(Cl)nc(-c3ccccc3)c2c1	tim23-1 inh 54 | tim23-1 conf 48
Cc1cccc(N2CCN(C(c3cccs3)c3nnnn3C(C)(C)C)CC2)c1C (centres undefined)	none
Cc1cc(Cl)n2nc(C)c(-c3ccc(Cl)cc3)c2n1	none
Oc1ccc2ccccc2c1C=Nc1ccccc1Br	tim23-1 inh 53 | tim23-1 conf 51
CNc1nc2cccnc2s1	none (no result: NALP1 inh)
O=C(N/C(=C\c1ccco1)C(=O)N1CCCC1)c1cccs1	tim23-1 inh 52 | tim23-1 conf inactive
CC(C)c1ccc2nc(NC(=O)C3CC3)sc2c1	tim23-1 inh 51 | tim23-1 conf 52
Cc1nnc(C)n1/N=C/c1c(O)ccc2ccccc12	none
CC(C)CN(C(=O)c1ccc2c(c1)OCCO2)c1c(N)n(Cc2ccccc2)c(=O)[nH]c1=O	tim23-1 inh 52 (no result: NALP1 inh) | tim23-1 conf 55
CC(=O)N1CCN(c2ccccc2NC(=O)c2cc3ccccc3o2)CC1	none
CCCCCCC1NC(C(=O)O)CS1 (centres undefined)	none
N#C/C(=C\c1ccc(OCc2ccccc2)cc1)C(N)=O	tim23-1 inh 63 | tim23-1 conf 52
COc1ccc(S(=O)(=O)NCC(c2cccnc2)N2CCN(Cc3ccccc3)CC2)cc1C (centres undefined)	none
Cc1csc2nc(O)c(C(=O)NCc3ccc4c(c3)OCO4)c(=O)n12	tim23-1 inh 75 (no result: NALP1 inh) | tim23-1 conf 73
CCOc1cc2c3c(c1)C(C)=CC(C)(C)N3C(=O)C2=O	tim23-1 inh 56 | tim23-1 conf 56
CSC1=N/C(=C\c2ccccc2F)C(=O)S1	tim23-1 inh 52 | tim23-1 conf 51
COc1cccc(Nc2nc3ccc(OC)cc3s2)c1	tim23-1 inh 61 | tim23-1 conf 57
CC1=C(CC(=O)O)c2cc(F)ccc2/C1=C/c1ccc(S(C)=O)cc1 (centres undefined)	none
Cc1ccc(CC(=O)Nc2ncc([N+](=O)[O-])s2)cc1	none
C/C(=N/NC(=O)CNC(=O)c1ccncc1)c1ccco1	none
